NPC1 promoter act: qHTS Assay for NPC1 Promoter Activators | AID 485313, 2010 | Huh7 NPC1 promoter luciferase reporter, 24 h | Potency, µM (highest dose often 9.22 µM), without a hit: top-dose activation, actives largely listed as activators | hit rate 2.4% among 320,000; further: % of control where 0% means no effect; nearly all actives have a fitted effect of over 60% in size
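Stably transfected Huh7 (NPC1 promoter→luciferase), 1500 cells/well in Opti-MEM + 10% FBS, 2 h settle, then compound 24 h at 37 °C. Luminescence after 10 min with Amplite reagent.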
ELG1 genotoxic: qHTS screen for small molecules that induce genotoxicity in human embryonic kidney (HEK293T) cells expressing luciferase-tagged ELG1; AID 504466, 2011; Potency, µM (titrated, usually from 46 µM), without a hit: top-dose activity change, positive = activation, actives largely listed as activators; HEK293T ELG1-luciferase reporter, luminescence, 16 h; hit rate 1.3% among 330,000; further: % of control where 0% means no effect; nearly all actives have a fitted effect of over 60% in size
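DMSO vehicle served as control against compound-treated ELG1-luciferase HEK293T cells; exposure lasted 16 hr at 37 °C and 5% CO2, followed by ONE-Glo luminescence detection after 30 min.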
FLuc counter: qHTS profiling assay for firefly luciferase inhibitor/activator using purifed enzyme and Km concentrations of substrates (counterscreen for miR-21 project); Luciferin 4-monooxygenase (Photinus pyralis), P08659; purified FLuc, Km substrates, luminescence inhibition; Potency, µM (titrated, usually from 57.5 µM), inactives show top-dose activity change, negative = inhibition, usual class: inhibitors; hit rate 6.9% among 360,000;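 further: plate controls were vehicle for no effect and reference inhibitor for full effect; nearly all actives have a fitted effect of over 55% in size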
Target sequence (P08659 whole entry, looked up): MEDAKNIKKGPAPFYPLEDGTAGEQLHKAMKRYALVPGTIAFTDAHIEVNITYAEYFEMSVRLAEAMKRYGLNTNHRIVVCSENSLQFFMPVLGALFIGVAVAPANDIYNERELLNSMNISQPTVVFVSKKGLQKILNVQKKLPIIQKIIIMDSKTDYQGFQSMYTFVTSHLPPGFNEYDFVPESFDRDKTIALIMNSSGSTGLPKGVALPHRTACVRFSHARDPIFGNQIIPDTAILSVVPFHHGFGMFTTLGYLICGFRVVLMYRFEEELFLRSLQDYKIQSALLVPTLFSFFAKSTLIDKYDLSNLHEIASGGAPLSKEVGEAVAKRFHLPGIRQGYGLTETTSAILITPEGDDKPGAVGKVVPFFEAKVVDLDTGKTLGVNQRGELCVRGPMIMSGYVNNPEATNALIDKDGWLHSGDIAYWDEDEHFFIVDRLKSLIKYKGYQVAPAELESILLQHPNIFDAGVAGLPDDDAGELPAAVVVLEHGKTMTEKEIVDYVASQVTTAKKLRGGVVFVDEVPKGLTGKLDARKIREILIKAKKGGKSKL
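Purified P. pyralis luciferase, 10 nM final, with Km-level 10 uM D-luciferin and 10 uM ATP in 50 mM Tris acetate pH 7.5, 10 mM Mg acetate, 0.01% Tween-20, 0.05% BSA; 6-point qHTS titration about 60 µM downward; luminescence read.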
ELG1 DNA repair: qHTS screen for small molecules that inhibit ELG1-dependent DNA repair in human embryonic kidney (HEK293T) cells expressing luciferase-tagged ELG1 | HEK293T ELG1-luciferase reporter, luminescence, 16 h; DNA damage induced by 5-fluorouridine | Potency, µM (titrated, usually from 46.1 µM), without a hit: at the top dose activity change, negative = inhibition, actives largely listed as inhibitors | hit rate 2.3% among 330,000 | AID 504467, 2011; further: on the % scale 0 is the no-effect control and ±100 the full control effect; nearly all actives have a fitted effect of over 55% in size
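5-Fluorouridine DNA damage + compound/DMSO, 2,000 cells/well, 16 h, 37 °C/5% CO2. ONE-Glo, 30 min RT, luminescence. Readout = decrease in reporter signal.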
Rab9 prom act: qHTS Assay for Rab9 Promoter Activators; Huh7 Rab9 promoter-luciferase reporter, luminescence, 24 h; Potency, µM (titrated, usually from 9.22 µM), without a hit: top-dose activation, negative = inhibition, actives largely listed as activators; hit rate 2.8% among 320,000; further: % of control where 0% means no effect; nearly all actives have a fitted effect of over 60% in size
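Huh7 reporter line, Rab9 promoter upstream of luciferase. Compound exposure 24 h at 37 °C in reduced-serum medium with 10% FBS. Read-out: luminescence.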
SMN2 splice up: qHTS Assay for Enhancers of SMN2 Splice Variant Expression; HEK293 SMN2-luciferase splicing reporter, luminescence, 30-36 h; Potency, µM (highest dose often 46.1 µM), for the others: at the top dose activity change, positive = activation, actives largely listed as activators; hit rate 2.8% among 210,000; further: % of control where 0% means no effect; nearly all actives have a fitted effect of over 55% in size
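HEK293 cells carry an SMN2 […]–luciferase reporter in which exon 7 inclusion puts luciferase in frame. Cells were plated 10-12 h before compound addition, then incubated 30-36 h at 37C. ONE-Glo luminescence was read; sodium butyrate at 4.5 mM final served as control.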
The depositor's hits bear a star; u = inconclusive; x = no result given; [ ] = remark or other dose. Compounds with a hit are over-represented: about 9.3% of the library has one in this group of screens. The call rests on the fitted dose curve; in most records, active means well fitted curve in the direction sought with a large enough effect; inconclusive means small, poorly fitted or top-dose-only effect, or another doubt; inactive means no such curve, though single readings can be large; an effect the other way counts as inactive or inconclusive. Potency means the concentration at half of the fitted maximal effect.

SMILES	NPC1 promoter act	ELG1 genotoxic	FLuc counter	ELG1 DNA repair	Rab9 prom act	SMN2 splice up
CCN1C(=O)/C(=C2\SC(N3CCOCC3)=NC2=O)c2ccccc21	18.5%	2.7%	10.7µM*	u	25.6%	x
Cc1cccc(C(=O)Nc2nc(C)c(C(=O)Nc3ccc4c(c3)CCC4)s2)c1	0.1%	9.0%	6.75µM*	u	-3.2%	u
O=C(Nc1nc(-c2ccc(S(=O)(=O)N3CCCCCC3)cc2)cs1)c1cccs1	-1.6%	-20.2%	4.3%	13µM*	-17.1%	-52.0%
CN(C)c1ccc(NC(=O)Nc2csc3ccccc23)cc1	29.7%	u	2.69µM*	u	u	x
O=C(COc1ccccc1C(=O)N/N=C\c1ccc(O)c(O)c1)N/N=C/c1ccc(O)c(O)c1	-5.1%	0.2%	6.75µM*	-0.1%	-9.1%	u
Cc1cccc(C)c1OCc1cc(C(=O)N2CCN(c3ccc(F)cc3)CC2)no1	0.631µM*	u	3.38µM*	u	1.12µM*	x
O=C(NC1CCCCC1)c1ccc(-n2cncn2)c([N+](=O)[O-])c1	x	2.1%	x	-6.3%	x	x
CC(=O)c1ccccc1OCC(O)CN1CCN(C(c2ccccc2)c2ccccc2)CC1 (configuration not stated)	4.1%	-5.5%	9.6%	u	-6.7%	13.0%
CCOc1ccc(C(=O)Nc2cc(-c3nc4ccccc4[nH]3)ccc2C)cc1[N+](=O)[O-]	-0.8%	-7.4%	8.49µM*	23.1µM*	-2.5%	-20.2%
C#CCN1C(=O)S/C(=C/C=C/c2ccc(N(C)C)cc2)C1=O	3.16µM*	9.2µM*	2.69µM*	u	2µM*	7.08µM*
O=C(CN1C(=O)NC2(CCc3ccccc32)C1=O)NCC(F)(F)F (configuration not stated)	-4.4%	4.1%	0.1%	14.9%	-0.6%	x
Cc1nn2cc(-c3ccccc3)nc2s1	0.355µM*	u	4.26µM*	u	1µM*	10µM*
Cc1ccc(C(=O)N2CCc3cc(CNC(=O)CSc4ccccc4)ccc32)cc1	x	x	23.9µM*	x	x	x
CCOC(=O)N1CCC(Nc2ncnc3c2cnn3-c2ccccc2)CC1	-2.4%	-4.3%	-16.9%	u	20.3%	-35.8%
O=C(/C=C/c1ccccc1)c1ccc(O)cc1O	x	x	x	x	x	-116.9%
O=C(N/N=C/c1cccnc1)c1cccc(NC(=O)c2ccc(Cl)cc2)c1	0.6%	3.4%	0.0%	16.4%	-1.8%	x
C=CCOc1c(CNc2ccc(C(=O)O)cc2)cccc1OCC	u	18.0%	21.3µM*	u	u	u
Cc1ccc(C(=O)Nc2ccc(Oc3cccc(C(F)(F)F)c3)nc2)cc1	-12.8%	-2.2%	3.2%	u	-31.6%	x
Cc1ccc(CNC(=O)c2cc(-c3ccccc3C)nn2CC2CC(c3cccnc3)=NO2)cc1 (configuration not stated)	x	-7.5%	x	u	x	x
C#CC(=O)N(c1cccc(OC)c1)C(C(=O)NC1CCCC1)c1cccs1 (configuration not stated)	-49.1%	6.3%	-0.2%	20.6µM*	-53.4%	-85.5%
O=C(CSc1ncccc1-c1nc2ccccc2[nH]1)NC1CC1	-0.4%	2.9%	u	27.5%	-10.7%	17.0%
COc1ccc(-c2cc(=O)oc3cc(O)ccc23)cc1	2.8%	-9.0%	-5.2%	u	0.4%	x
C#CCNC(=O)C1=C[C@@H](C2CCCCC2)C[C@@H](OCc2ccc(CO)cc2)O1	0.9%	5.5%	15.1µM*	-21.1%	-5.0%	x
O=C(O)CSc1cc(C(=O)c2ccccc2O)cn2c(=O)c3c4c(sc3nc12)CCCC4	1.3%	12.0%	4.26µM*	-6.9%	2.2%	x
c1ccc(-c2nnc(CSc3nncs3)o2)cc1	27.9%	23.1µM*	u	u	25.2%	u
SMILES	NPC1 promoter act	ELG1 genotoxic	FLuc counter	ELG1 DNA repair	Rab9 prom act	SMN2 splice up
O=C(Nc1ccc(N2CCCC2)cc1)C(c1ccccc1)c1ccccc1	-2.3%	3.0%	2.5%	5.0%	-4.3%	-12.9%
O=C(Nc1cccc(S(=O)(=O)Nc2ccccc2F)c1)c1ccc2ccccc2n1	-6.5%	-13.9%	19µM*	u	-7.7%	-19.7%
COc1cc(NC(=O)C2=C(N3CCOCC3)/C(=C\c3ccc(N(C)C)cc3)CCC2)cc(OC)c1OC	-18.7%	-1.4%	-6.2%	u	-26.0%	-24.4%
COn1c(C)c(C(C)=O)c2c3nonc3ccc21	6.0%	-21.6%	0.7%	20.6µM*	2.2%	-6.2%
Cc1ccc(C2=C/C(=C/c3cccs3)C(=O)O2)cc1	2.2%	3.8%	0.379µM*	25.3%	-0.3%	-16.3%[1.84 µM]
COc1ccc(C2CC(=O)c3cnc(N4CCc5ccccc54)nc3C2)cc1OC (configuration not stated)	-0.4%	-2.7%	-0.8%	-3.0%	-3.3%	x
CC(C)OC(=O)c1cc(NC(=O)c2nn(C)cc2Br)cc(C(=O)OC(C)C)c1	-3.8%	6.7%	-0.8%	-1.2%	-2.8%	7.1%
O=C(O)CCC(=O)Nc1cccc(-c2csc(-c3ccccc3)n2)c1	-13.4%	-2.5%	7.57µM*	16.7%	-6.6%	-14.3%
O=C(CCS(=O)(=O)c1cccs1)Nc1ccc(C(=O)Nc2cccc(Cl)c2)cc1	x	x	-4.6%	x	x	u
Cc1ccc(C(=O)NCCc2csc(-c3cccc(F)c3)n2)cc1C	x	x	19µM*	x	x	x
CSCCC(=O)N1CCC(n2nccc2NC(=O)c2ccc3c(c2)OCO3)CC1	2.82µM*	u	12µM*	u	3.98µM*	x
CCCCOc1ccc(C(=O)Nc2onc3c2CCCC3)cc1	x	x	1.69µM*	x	x	22.4µM*
COc1ccc(C(=O)N2CC(=O)N(CCc3ccccc3)C(=O)C2)cc1OC	1.6%	0.3%	1.0%	7.7%	-0.9%	-5.3%
Cc1nnc2c3ccccc3c(-c3ccc(O)cc3)nn12	-2.9%	u	-0.1%	u	-4.6%	28.6%
Cc1cc(C)cc(NC(=O)c2cccc3c2C(=O)N(C2CCCCC2)C3)c1	-6.6%	-1.0%	-0.8%	u	-1.1%	-3.2%
O=C(c1ccco1)N1N=C2CCCCCC2C1(O)C(F)(F)F (configuration not stated)	-38.9%	7.5%	-0.3%	0.326µM*	-43.7%	x
COc1ccc(/C=C2\Oc3cc(OCC(=O)N4CCC[C@H]4C(=O)O)ccc3C2=O)cc1OC	-1.6%	-1.4%	1.35µM*	-11.0%	-3.0%	x
COCCCN1C(=O)C(O)=C(C(C)=O)C1c1cccc(F)c1 (configuration not stated)	10.1%	-3.6%	0.1%	19.8%	5.4%	-1.3%
COc1ccc(OC)c(S(=O)(=O)N2Cc3ccccc3CC2C(=O)Nc2nccs2)c1 (configuration not stated)	3.1%	13.8%	3.4%[2.3 µM]	u	u	35.5µM*

Compound activity: PubChem, National Center for Advancing Translational Sciences (NCATS)
